Measured values published in PubChem BioAssay AID652062 (Broad Institute, 2013).
The campaign covered roughly 1,400 compounds. About 1,100 (79%) were called active.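 Rule for the calls: active = fitted half-maximal concentration of a falling signal no higher than twice the top valid dose in every test run; inconclusive = runs disagree, or flat partial inhibition, or poor fit; inactive = every run inactive: flat, wrong direction, or potency beyond limit.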 So high a share suggests a set chosen from earlier hits. These entries were drawn from the full list. Entries with a potency or affinity are not part of this list.

Assay: HIV-1 AD8 envelope cell-cell fusion blockers – cherry-pick, dose response (AID 652062)
Conditions: HeLa-AD8 Env / CEM-CCR5 cell fusion, luciferase; at 35 µM (top of the series) unless noted

| SMILES | activity change, negative = inhibition |
| --- | --- |
| C[C@H]1CN([C@@H](C)CO)S(=O)(=O)c2ccc(-c3cccc(F)c3)cc2O[C@H]1CN(C)S(=O)(=O)c1ccccc1 | -18.9% |
| CCOC(=O)C(C)Oc1cccc2c(=O)n(CC(=O)NCCc3ccc(OC)c(OC)c3)ccc12 (configuration not stated) | 3.5% |
| CC(C)(C)c1ccc(-n2ncc3c2CCCC3NC(=O)CN2CCCC2=O)cc1 (configuration not stated) | -53.4% |
| c1ccc(CSc2nnc([C@@H]3CCCN3)o2)cc1 | 25% |
| Cc1ccccc1S(=O)(=O)NC(=O)C1(C)CCN1C(=O)CCc1ccc(Cl)cc1Cl (configuration not stated) | -6.19% |
| C[C@H](CO)N1C[C@H](C)[C@H](CN(C)Cc2ccccc2)Oc2c(NC(=O)Nc3ccc4c(c3)OCO4)cccc2C1=O | 19.6% [at 16 µM] |
| CNC[C@H]1Oc2c(NC(=O)Nc3ccc(C(F)(F)F)cc3)cccc2C(=O)N([C@@H](C)CO)C[C@H]1C | 50.6% |
| CC(C)CC#Cc1ccc2c(c1)O[C@@H](CN(C)C(=O)C1CCCCC1)[C@H](C)CN([C@@H](C)CO)S2(=O)=O | -88.1% |
| CCOc1ccc2c(c1)-c1c(ssc1=S)C(C)(C)N2C(=O)c1ccco1 | -10.3% |
| COc1cc(OC)cc(C(=O)N[C@H](C(=O)NCCc2c[nH]c3ccccc23)C(C)C)c1 | -23.6% |
| C[C@H]1CN([C@@H](C)CO)C(=O)c2cc(NS(C)(=O)=O)ccc2O[C@@H]1CN(C)Cc1ccc(Cl)c(Cl)c1 | 37.5% |
| C[C@@H]1CN([C@@H](C)CO)C(=O)c2cccc(NS(=O)(=O)c3ccc(F)cc3)c2O[C@@H]1CN(C)Cc1ccc(-c2ccccc2)cc1 | 44.3% [at 16 µM] |
| C[C@H]1CN([C@@H](C)CO)C(=O)Cc2cc(N(C)C)ccc2O[C@H]1CN(C)Cc1ccc(Cl)c(Cl)c1 | 15.3% |
| Cn1cc(S(=O)(=O)N2CCOCC2)cc1C(=O)Nc1cccc(Cl)c1 | -9.96% |
| COc1ccc(-c2nn(C)c(=O)c3ccccc23)cc1NC(=O)Cn1nc(C)c2ccccc2c1=O | 6.7% |
| Cc1cc(C(C)(C)C)oc1C(=O)N(CC(=O)NC1CCCC1)Cc1ccc(Cl)cc1 | -9.64% |
| Cc1ccccc1-n1c(=O)c2ccccc2n2cnnc12 | 40.3% |
| CCOC(=O)C1CCN(C(=O)c2ccc3c(c2)C(=O)N(c2ccccc2C)C3=O)CC1 | 68.2% |
| CCN(CC)CCN(C(=O)c1cc(Cl)sc1Cl)c1nc2cc3c(cc2s1)OCO3 | 54.2% |

| SMILES | activity change, negative = inhibition |
| --- | --- |
| O=C(NCC[C@@H]1CC[C@@H](NS(=O)(=O)c2ccccc2F)[C@@H](CO)O1)c1ccc(F)cc1 | 36% |
| Cc1nc2sc(C(c3ccco3)N3CCC(Cc4ccccc4)CC3)c(O)n2n1 (configuration not stated) | 111% |
| O=C(CNC(=O)c1cccc(-n2cccc2)c1)Nc1ccccc1Br | 4.51% |
| O=C(CCNC(=O)c1ccc(Br)cc1)NNC(=O)COc1ccccc1F | 9.15% |
| Nc1nonc1C(=O)NCCNCc1c(OCc2ccccc2F)ccc2ccccc12 | 10.1% |
| O=C(Nc1cc(Cl)cc(Cl)c1)C(c1ccccc1)N1CCCCC1 (configuration not stated) | -7.46% |
| C[C@H]1CN([C@@H](C)CO)C(=O)c2ccccc2-c2ccccc2CO[C@H]1CN(C)S(=O)(=O)c1ccccc1C#N | 30.6% |
| CCN1CCN(S(=O)(=O)c2ccc(Cl)c(C(=O)Nc3ccccc3N3CCCC3)c2)CC1 | 48.8% |
| CO[C@@H]1CN(C)C(=O)c2cc(NC(=O)Nc3ccc(Cl)cc3)ccc2OC[C@H](C)N(C)C[C@H]1C | -19.7% |
| C[C@@H]1CN([C@H](C)CO)C(=O)c2cc(C#Cc3ccncc3)cnc2O[C@@H]1CN(C)S(=O)(=O)c1ccccc1F | -27% |
| C[C@H](CO)N1C[C@H](C)[C@H](CN(C)S(=O)(=O)c2ccc(C#N)cc2)Oc2ncc(/C=C/c3ccccc3)cc2C1=O | 16.9% [at 16 µM] |
| S=c1nc[nH]c2c1[nH]c1ccc(Cl)cc12 | 149% |
| N#Cc1ccc(CSc2nnc(COc3ccccc3)n2-c2ccccc2)cc1 | 7.17% |
| C[C@H]1CN([C@@H](C)CO)C(=O)c2cc(NS(=O)(=O)c3ccc(F)cc3)ccc2O[C@H]1CN(C)S(=O)(=O)c1ccc(F)cc1 | 7.89% |
| CCCNC(=O)C[C@H]1C[C@H]2c3cc(NC(=O)CN(C)C)ccc3O[C@H]2[C@H](CO)O1 | -19.9% [at 16 µM] |
| CCCNC(=O)C[C@H]1C[C@H]2c3cc(NC(=O)Cc4ccncc4)ccc3O[C@H]2[C@H](CO)O1 | -15.2% |
| CCCNC(=O)C[C@@H]1C[C@@H]2c3cc(NC(=O)CN(C)C)ccc3O[C@@H]2[C@H](CO)O1 | 48.2% |
| CCCNC(=O)C[C@@H]1C[C@@H]2c3cc(NC(=O)Cc4ccncc4)ccc3O[C@@H]2[C@H](CO)O1 | -27.5% |
